In PubChem BioAssay:

Assay: E. coli acrAB mutant growth effects, primary screen, E. coli filamentation inducers, strain DRC39, OD650, 48 h (AID 1179);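 note: screen aims at cell division blockers that make cells filament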
Settings: E. coli DRC39 delta-acrAB growth, higher = more signal, called active from +8 up or from −8 down

z-score, inactive:
COC(=O)[C@]1(Cc2ccccc2CN=[N+]=[N-])N=C(c2ccc(OCCCO)cc2)O[C@@H]1c1ccccc1N=[N+]=[N-] 0.918, O=C1O[C@H](c2ccccc2)[C@H](c2ccccc2)N2[C@H]1[C@@H](C(=O)O)[C@]1(C(=O)Nc3ccc(C#CC4(O)CCCCCC4)cc31)[C@H]2c1ccccc1OCCO 0.732, COCCOC(=O)N1C(=O)[C@@]2(c3ccccc31)[C@H](C(=O)Nc1nc3ccccc3s1)[C@H]1C(=O)O[C@H](c3ccccc3)[C@H](c3ccccc3)N1[C@@H]2c1ccccc1OCCO -0.315, [N-]=[N+]=Nc1ccccc1C[C@]1(C(N)=O)COC(c2ccc(OCCCO)cc2)=N1 -0.364, CCOC(=O)C1=CCC(c2cccn2C(=O)OC(C)(C)C)N(S(=O)(=O)c2ccc(C)cc2)C1 (stereo unspecified) 0.605, O=C1C2C=CC(C(O)C(c3ccccc3)c3ccccc3)N(Nc3ccccc3F)C2C(=O)N1c1ccccc1 (stereo unspecified) -0.82, COc1cc(Cc2cc3c(c(-c4ccccc4)n2)[Si](C(C)C)(C(C)C)OC3)cc(OC)c1OC 0.405, CC1(C)OB(/C=C\CC(OC(=O)c2ccncc2)c2ccccc2)OC1(C)C (stereo unspecified) -0.465, COC(=O)[C@@]1(Cc2ccc(F)cc2)[C@H]2c3cc(C(=O)N(C)C)n(Cc4ccc(C(F)(F)F)nc4)c3C[C@H]2CN1C(=O)c1ccccc1 -0.171, Cc1ccc(S[C@]2(C(=O)NC(C)C)CC(=O)N(Cc3ccccc3)[C@@H]2c2ccc(CO)cc2)cc1 1.62, CN1C(=O)C2C=CC(C(O)c3ccc([N+](=O)[O-])cc3)N(Nc3ccccc3)C2C1=O (stereo unspecified) -1.16, C=CCNC(=O)[C@@H]1[C@H]2C(=O)O[C@H](c3ccccc3)[C@H](c3ccccc3)N2[C@H](c2ccc(OCCO)cc2)[C@@]12C(=O)Nc1ccc(C#CC3=CCCCC3)cc12 -0.563, O=C/C=C/c1ccc(-c2ccccc2)cc1 0.917, CCCCCCc1nc(Cc2cc(OC)c(OC)c(OC)c2)c(C)c2c1[Si](C(C)C)(C(C)C)OC2 0.707, [N-]=[N+]=Nc1ccccc1C[C@]1(C(=O)N2CCCCC2)N=C(c2ccc(OCCCO)cc2)O[C@H]1c1ccccc1 0.647, COc1ccc(C(O)C2C=CC3C(=O)N(C)C(=O)C3N2Nc2ccccc2)cc1 (stereo unspecified) -0.605, COc1ccc(C(=O)Nc2ccc(CN3C(=O)[C@]4(O[C@H](CC(=O)N(CCO)Cc5ccccc5)[C@@H]([Si](C)(C)c5ccc(OC)cc5)[C@@H]4C)c4ccccc43)cc2)cc1 -0.575, C=C(COC)C(=O)CC[C@@H](OC(=O)c1ccccc1-c1ccccc1C(=O)O)c1ccccc1OCCO -0.129, C=C1C(=O)C=C2CN(C(=O)c3ccccc3)[C@@](Cc3ccc(F)cc3)(C(=O)OC)[C@@H]12 -1.8, C=CCOC(=O)[C@@H]1[C@H]2C(=O)O[C@H](c3ccccc3)[C@H](c3ccccc3)N2[C@H](c2ccc(OCCOC(=O)[C@H]3C[C@H]4C(=O)N[C@@H](CCCCN(C)C)C(=O)N4[C@H]3c3cccc(OCCO)c3)cc2)[C@@]12C(=O)Nc1ccccc12 0.352, COCCCNC(=O)[C@@]1(Cc2ccccc2I)c2ccccc2C(=O)N(Cc2ccccc2OC)[C@H]1c1ccc(CO)cc1 -0.113, COCCCNC(=O)[C@@]1(Cc2ccccc2I)c2ccccc2C(=O)N(C2CCCCC2)[C@H]1c1ccc(CO)cc1 0.26, O=C1C2C=CC(C(O)C3CCCCC3)N(Nc3ccccc3F)C2C(=O)N1c1ccccc1 (stereo unspecified) -0.1, COC(=O)C1(CC(C)C)C=C2C(=C(C)C(=O)C2C)CN1 (stereo unspecified) -0.078, CCOC(=O)C=C1C[C@@H](c2cccc([N+](=O)[O-])c2)O[C@@H](c2cccc([N+](=O)[O-])c2)O1 0.335, CC(C)Cc1ccc(CN2CC[C@@H](NC(=O)c3ccccc3)C2)cc1 0.118, COc1ccc(CCNC(=O)[C@@]2(c3ccc([N+](=O)[O-])cc3)CC(=O)N(C3CCCCC3)[C@@H]2c2ccc(CO)cc2I)cc1 -0.0406, COC(=O)[C@]1(Cc2ccccc2N=[N+]=[N-])N=C(c2ccc(OCCCO)cc2)O[C@@H]1c1ccccc1CN=[N+]=[N-] -0.609, C=C(C(=O)CC[C@@H](OC(=O)c1ccccc1-c1ccccc1C(=O)O)c1ccc(OCCO)cc1)C(C)C -0.135, CC(C)[Si]1(C(C)C)OCc2cc(-c3ccc(-c4ccc(Cl)c(Cl)c4)o3)nc(-c3ccc(Oc4ccccc4)cc3)c21 -0.262, O=C1C2C=CC(C(O)c3ccccn3)N(Nc3ccc([N+](=O)[O-])cc3)C2C(=O)N1c1ccccc1 (stereo unspecified) -0.462, O=C1OC[C@@H](c2ccccc2)n2cc(/C=C/c3ccccc3)cc21 -0.733, CC[C@@H](O[Si](C#C[Si](C(C)C)(C(C)C)C(C)C)(C(C)C)C(C)C)c1cn([C@H](C)c2ccccc2)nn1 0.142, O=C1OCCC/C=C\[C@H]2OC34C=CCN(Cc5ccccc5)C(=O)[C@H]3N(CCO)C(=O)[C@@H]4C12 (stereo partly specified) 1.89, COc1ccc(C(=O)Nc2cccc(CN3C(=O)[C@]4(O[C@H](CC(=O)N(CCO)Cc5ccccc5)[C@@H]([Si](C)(C)c5ccc(OC)cc5)[C@@H]4C)c4ccccc43)c2)cc1 0.852, COC(=O)[C@@]1(Cc2ccc(F)cc2)[C@H]2c3cc(C(=O)N4CCCC4)n(CCc4c[nH]c5cc(F)ccc45)c3C[C@H]2CN1C(=O)c1ccccc1 -0.55
